Laboratory results from PubChem BioAssay (NCI).
Compounds without any hit were thinned out: in the full panel of roughly 83,000, 20% have a hit.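 Negative percent growth values reflect cell death: -40 means 40% of the cells present at the start died, and -100 means all died.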 The source made the active and inactive calls. Rule for the calls: active = growth percent below 10; inactive = the rest.

The compounds below were run on HL-60(TB) leukemia (assay: NCI-60 one-dose screen, 48 h (100 = growth as untreated, 0 = no growth, -100 = all killed)). Details: 10 µM unless noted.

`CC(=O)OC1Oc2cc(C)c(C)cc2-c2oc(=O)c(-c3ccccc3)cc21` (stereo not given) was tested. Which growth did it give?
Its growth is -39.1% (active).

Which growth does the source give for `O=C(Nc1ccc(Cl)cc1)c1cc(-c2ccc(Cl)cc2)c2sc(=O)[nH]c2n1` here?
Its growth is -53.7% (active).

For `Cc1c(C(=O)Nc2nc(-c3ccccc3)cs2)nnn1-c1ccccc1Br`, which growth is on record?
The growth was 36.9% [50 µM] (inactive).

How did the growth turn out when `Cc1c2cnccc2c(C)c2c1oc1ccccc12` was run?
The growth was 61.8% (inactive).

Which growth does the source give for `CCCCCCCCn1ccc2cc(NC(=O)CN3CCN(c4nc(C)cc(N5CCCCC5)n4)CC3)ccc21` here?
The growth was 71% (inactive).

With `Cc1cc(N2CCN(c3ccnc4cc(Cl)ccc34)CC2)nc(NC2CCCCC2)n1` as the compound, how does the growth read?
The growth was -54.1% (active).

For `CC1=CC(=O)c2ccccc2C1=O`, which growth is on record?
Its growth is 106% (inactive).

For `COC1=CC(c2ccc[nH]2)=N/C1=C\c1[nH]c(C)c(C(=O)OC(C)C)c1C`, which growth is on record?
The growth was 2.29% (active).

For `COc1cc(NCC(C)(O)CN(CC(C)C)CC(C)C)c2nc(C)ccc2c1` (stereo not given), which growth is on record?
The growth was 71.4% (inactive).

Which growth does the source give for `CNc1nc(C)c(-c2nc(Nc3cccc(S(N)(=O)=O)c3)ncc2F)s1` here?
The growth was -47.9% (active).

How did the growth turn out when `N#C/C(=C\c1ccc(-c2ccc(Br)cc2)o1)c1nc(-c2cccs2)cs1` was run?
The growth was 92.7% (inactive).

Which growth does the source give for `CC(CNC(Cc1ccccc1)c1ccccc1)NC(Cc1ccccc1)c1ccccc1` (stereo not given) here?
Its growth is 26.2% (inactive).

`O=C1CCC/C=C\C[C@H]2C=CC(=O)/C2=C/C[C@H](C/C=C\CC(F)(F)F)O1` was tested. Which growth did it give?
The growth was -16.6% (active).

For `CC(=O)Nc1cccc(NC(C)=O)n1`, which growth is on record?
Its growth is 96.5% (inactive).

How did the growth turn out when `NC(=N\N=C\c1ccccc1O)/C(N)=N/N=C/c1ccccc1O` was run?
The growth was 69.5% (inactive).
